This is an account of results in the OligoGym collection.
Note: reference of the scale not given here.

The first assay concerns the target EPDR1. In words: pooled miR-30 sensor sort-seq; sequence = guide strand. As to conditions: shRNA.
TATTCAAATAATCTCTTGCAGG: the sensor-assay potency score (higher = more potent) was -0.781.
Still for that read-out and setting: the result for TATCACACTGTAGTTTATGGTA reads -0.596; that for TTAGGAGACAATAGTCTCCTGA, -0.95; that for TCTAGCTGACTTTCTGTCCGAC, -0.0561.
Same read-out and setting: then TAGCATTCACATCTTGACTAGT, with 0.0481.
Same read-out and setting: then TAGGATCTAGCTGACTTTCTGT, with 0.667; and TAGTCTCATATCCATCTCCAGC, with -1.45.
The sequence TAGAGGAATAATTACTTCCTAT displayed a sensor-assay potency score (higher = more potent) of -0.811.
The same measure, in the same setting: then TAGGATTCTCTAAACTGCCTTG, with -0.223.

The target in another assay is EPGN. Described as above. Particulars: shRNA.
TATGTTGTCAGCTTGCTGGGCT registered a sensor-assay potency score (higher = more potent) of 0.572.
Same read-out and setting: then ATAACCAGTAAAACACCTGCAG, with -0.113.
The same measure, in the same setting: then TTTCATAAGAATCCACAGCATA, with -0.859; and TAATAGTAATCCAACACCAATC, with -1.34.
The same measure, in the same setting: the result for AACCACTTAATAGTAATCCAAC reads -1.22; that for TTGGAGGTGTTACAGTCACGGC, -1.5.
On to TGCAGTAACTGTTATGATCTTC, for which the sensor-assay potency score (higher = more potent) was -0.113.
The same measure, in the same setting: then TAAGAATCCACAGCATATGAAG, with -1.16; and TAACCAGTAAAACACCTGCAGA, with -1.05; and TTCTATGTTGTCAGCTTGCTGG, with -0.845.
Same read-out and setting: the result for TTTCTCTAGCTCATGGTGGAAT reads -1.09.
The same measure, in the same setting: the result for TTGAATAAAAGATAGACTGATA reads -0.413.

Another assay addresses EPHA6. The description is as above. Particulars: shRNA.
The sequence TATCAAGCAACACAACTTGGTT yielded a sensor-assay potency score (higher = more potent) of -0.642.
The sequence TTCAGCTCGGAAATAACCCTTT came in with a sensor-assay potency score (higher = more potent) of -0.23.
The same measure, in the same setting: then TTTTCTGAGCTGCATCACGGGA, with -0.977.
Same read-out and setting: then TTGGCTTGAATTTAATTCCGTG, with 0.00331.
Still for that read-out and setting: the result for TTTCTGACTGTAGCCACTGTAT reads -1.06; that for TACAGTTGTTGTATCAAGCAAC, 0.0165; that for TGTATCAAGCAACACAACTTGG, -0.401.
In turn, ATTTCTTGTAGAAAACACGGAC registered a sensor-assay potency score (higher = more potent) of -0.586.
The sequence TTTCTTACAGATTACACTGTAT returned a sensor-assay potency score (higher = more potent) of -0.425.
Sequence TTCCATTACATTACATACCTGG showed a sensor-assay potency score (higher = more potent) of 0.0947.
Consider TTACAGATTACACTGTATGTGA, for which the sensor-assay potency score (higher = more potent) is 0.175.

A further assay has as its target EPHA8. The assay is described as above. Particulars: shRNA.
For the sequence ATCGAGGACACTGACAATCTGG, the sensor-assay potency score (higher = more potent) is -0.163.
Still for that read-out and setting: then TGCATGATGGTGAACTGCCCGT, with -1.1; and TGATAGTGCATCTTCTCCTCGT, with 0.0465; and TTTCCCGGTCTCCACCTCCATG, with -1.71.
The same measure, in the same setting: the result for TCCATTCTGATAGTGCATCTTC reads -0.518.
Still for that read-out and setting: then TACATCTTGGGTGTGTCCCGCT, with -0.241; and ATGAGCGTCAGGCAGATCCAGA, with -1.66; and TCTGTCTCTCCGTGTAGCCGGC, with -0.777.
